Key:
Conditions in all cases: concentration: 1 μM,replicates: in singlicate; n = 1
PRKD3 = test system: PRKD3
PRKG1 = test system: PRKG1
PRKG2 = test system: PRKG2
PRKR = test system: T1, PRKR
T1 construct: gene EIF2AK2

PRKX = test system: PRKX
PRP4 = test system: PRP4
PYK2 = test system: T2, PYK2
T2 construct: gene PTK2B

QSK = test system: QSK
RAF1 = test system: RAF1
RET = test system: RET
RIOK1 = test system: RIOK1
RIOK2 = test system: RIOK2
RIOK3 = test system: RIOK3
RIPK1 = test system: RIPK1
RIPK2 = test system: RIPK2
RIPK4 = test system: RIPK4
RIPK5 = test system: RIPK5
ROCK1 = test system: ROCK1
ROCK2 = test system: ROCK2
ROS1 = test system: ROS1
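Further: KINOMEscan kinase panel screen.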

Row | Structure (SMILES) | %Inh (PRKD3) | %Inh (PRKG1) | %Inh (PRKG2) | %Inh (PRKR) | %Inh (PRKX) | %Inh (PRP4) | %Inh (PYK2) | %Inh (QSK) | %Inh (RAF1) | %Inh (RET) | %Inh (RIOK1) | %Inh (RIOK2) | %Inh (RIOK3) | %Inh (RIPK1) | %Inh (RIPK2) | %Inh (RIPK4) | %Inh (RIPK5) | %Inh (ROCK1) | %Inh (ROCK2) | %Inh (ROS1)
1 | CCN(CC)CCOc1ccc(Nc2ncc3cc(-c4c(Cl)cccc4Cl)c(=O)n(C)c3n2)cc1 [SB-601273] | 100% | 0% | 9% | 18% | 0% | 31% | 56% | 95.6% | 97% | 100% | 35% | 29% | 92.3% | 100% | 99.7% | 18% | 44% | 25% | 50% | 50%
2 | Cc1n[nH]c2ccc(-c3cc(OC[C@@H](N)Cc4ccccc4)cnc3-c3ccoc3)cc12.O=C(O)C(F)(F)F.O=C(O)C(F)(F)F [GSK507358] | 100% | 0% | 0% | 4% | 84% | 27% | 40% | 5% | 0% | 8% | 93% | 0% | 72% | 0% | 0% | 0% | 0% | 31% | 33% | 0%
3 | CN(C)CCOc1ccc(-c2cc(-c3c[nH]nc3-c3ccccn3)ccn2)cc1 [GW835314] | 91.5% | 0% | 12% | 0% | 0% | 0% | 0% | 9% | 28% | 36% | 0% | 2% | 8% | 0% | 78% | 16% | 14% | 9% | 18% | 21%
4 | Cc1cc2cn[nH]c2cc1-c1cccc2c(N)c(C(N)=O)nnc12 | 84% | 0% | 23% | 2% | 20% | 6% | 27% | 15% | 0% | 19% | 100% | 77% | 73% | 0% | 4% | 84% | 74% | 70% | 68% | 80%
5 | CN(C)CC(O)COc1ccc(Nc2nccc(-c3cnn4nc(N5CCOCC5)ccc34)n2)cc1 (stereo not shown) [GW767488] | 93.6% | 0% | 50% | 59% | 8% | 2% | 29% | 43% | 6% | 17% | 96.6% | 98.2% | 98.2% | 46% | 0% | 55% | 65% | 93.8% | 97.9% | 48%
6 | O=C(NCCNc1ccnc(NCc2ccc(F)cc2)n1)c1cc2ccccc2s1 [GSK1379944] | 100% | 22% | 0% | 0% | 19% | 18% | 14% | 7% | 11% | 79% | 28% | 0% | 17% | 0% | 73% | 5% | 0% | 0% | 0% | 7%
7 | Cl.Cl.Nc1nc(-c2ccc3c(N)n[nH]c3c2)cc(N2CCCC(NC(=O)c3ccccc3)C2)n1 (stereo not shown) [GSK2286775] | 0% | 0% | 38% | 5% | 83% | 36% | 15% | 0% | 9% | 0% | 96.5% | 9% | 99.3% | 4% | 8% | 39% | 5% | 2% | 30% | 0%
8 | CC(C)N1C(=O)Cc2cc(Nc3ncc(C(F)(F)F)c(NCc4cccc(S(C)(=O)=O)c4)n3)ccc21 | 0% | 0% | 8% | 0% | 0% | 25% | 22% | 0% | 0% | 86% | 46% | 21% | 88% | 0% | 4% | 42% | 43% | 3% | 0% | 59%

Reference: publication PMC5540273 (PLoS ONE, 2017)
